Experiments:
Experiment in all cases: log2 ratio of Biotin-Ahx-Ub-VS probe labelling (fragment/DMSO); higher = less target engagement (more negative = stronger competition), active = hit call of the paper (q ≤ 0.05, log2 ratio ≤ -1)
Conditions in all cases: compound concentration: 200 uM; treatment time: 3 h
USP34 = USP34 (UniProt Q70CQ2)
Method in brief: (§1)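 Fragment (200 µM) or vehicle was incubated for 3 h with triplicate HEK293T lysate samples of 495 µg, which were then treated with Biotin-Ahx-Ub-VS at 0.5 µM final for 1 h. Labelled DUBs were enriched on NeutrAvidin, digested with LysC and trypsin, and analysed by diaPASEF LC-MS/MS. Values are average log2 fragment/vehicle ratios from an unpaired t-test on global-median-normalised Spectronaut label-free quantities, using proteins with ≥2 unique peptides.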

USP36 = target: T1, USP36 (UniProt Q9P275)
T1 sequence (whole entry): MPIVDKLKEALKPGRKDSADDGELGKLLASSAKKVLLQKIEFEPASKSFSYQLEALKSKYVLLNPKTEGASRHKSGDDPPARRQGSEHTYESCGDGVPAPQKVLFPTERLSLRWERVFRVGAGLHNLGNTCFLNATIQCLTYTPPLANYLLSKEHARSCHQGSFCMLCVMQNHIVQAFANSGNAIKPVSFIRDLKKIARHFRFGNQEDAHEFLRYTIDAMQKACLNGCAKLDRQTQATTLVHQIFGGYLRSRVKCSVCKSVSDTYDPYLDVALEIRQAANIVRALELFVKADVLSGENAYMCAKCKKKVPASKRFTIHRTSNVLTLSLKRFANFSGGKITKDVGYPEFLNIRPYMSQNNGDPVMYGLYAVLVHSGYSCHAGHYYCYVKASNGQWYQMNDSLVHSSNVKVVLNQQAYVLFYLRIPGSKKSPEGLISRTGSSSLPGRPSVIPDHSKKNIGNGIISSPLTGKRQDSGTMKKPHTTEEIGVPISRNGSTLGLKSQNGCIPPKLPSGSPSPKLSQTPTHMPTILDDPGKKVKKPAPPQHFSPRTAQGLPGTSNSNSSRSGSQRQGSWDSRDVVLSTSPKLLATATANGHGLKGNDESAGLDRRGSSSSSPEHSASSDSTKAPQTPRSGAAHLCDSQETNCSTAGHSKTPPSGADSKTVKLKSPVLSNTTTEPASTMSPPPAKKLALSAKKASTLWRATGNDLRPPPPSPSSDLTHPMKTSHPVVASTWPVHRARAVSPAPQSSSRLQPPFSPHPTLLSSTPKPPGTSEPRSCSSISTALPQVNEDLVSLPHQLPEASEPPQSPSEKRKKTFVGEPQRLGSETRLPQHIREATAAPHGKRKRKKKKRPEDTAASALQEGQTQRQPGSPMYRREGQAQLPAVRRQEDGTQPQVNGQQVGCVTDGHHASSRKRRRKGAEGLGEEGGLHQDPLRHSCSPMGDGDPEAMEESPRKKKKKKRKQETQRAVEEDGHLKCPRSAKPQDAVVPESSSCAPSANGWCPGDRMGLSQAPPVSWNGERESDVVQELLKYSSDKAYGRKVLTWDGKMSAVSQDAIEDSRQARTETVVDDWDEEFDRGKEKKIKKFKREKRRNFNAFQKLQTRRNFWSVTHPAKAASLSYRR
Method in brief: as §1

USP38 = target: T2, USP38 (UniProt Q8NB14)
T2 sequence (whole entry): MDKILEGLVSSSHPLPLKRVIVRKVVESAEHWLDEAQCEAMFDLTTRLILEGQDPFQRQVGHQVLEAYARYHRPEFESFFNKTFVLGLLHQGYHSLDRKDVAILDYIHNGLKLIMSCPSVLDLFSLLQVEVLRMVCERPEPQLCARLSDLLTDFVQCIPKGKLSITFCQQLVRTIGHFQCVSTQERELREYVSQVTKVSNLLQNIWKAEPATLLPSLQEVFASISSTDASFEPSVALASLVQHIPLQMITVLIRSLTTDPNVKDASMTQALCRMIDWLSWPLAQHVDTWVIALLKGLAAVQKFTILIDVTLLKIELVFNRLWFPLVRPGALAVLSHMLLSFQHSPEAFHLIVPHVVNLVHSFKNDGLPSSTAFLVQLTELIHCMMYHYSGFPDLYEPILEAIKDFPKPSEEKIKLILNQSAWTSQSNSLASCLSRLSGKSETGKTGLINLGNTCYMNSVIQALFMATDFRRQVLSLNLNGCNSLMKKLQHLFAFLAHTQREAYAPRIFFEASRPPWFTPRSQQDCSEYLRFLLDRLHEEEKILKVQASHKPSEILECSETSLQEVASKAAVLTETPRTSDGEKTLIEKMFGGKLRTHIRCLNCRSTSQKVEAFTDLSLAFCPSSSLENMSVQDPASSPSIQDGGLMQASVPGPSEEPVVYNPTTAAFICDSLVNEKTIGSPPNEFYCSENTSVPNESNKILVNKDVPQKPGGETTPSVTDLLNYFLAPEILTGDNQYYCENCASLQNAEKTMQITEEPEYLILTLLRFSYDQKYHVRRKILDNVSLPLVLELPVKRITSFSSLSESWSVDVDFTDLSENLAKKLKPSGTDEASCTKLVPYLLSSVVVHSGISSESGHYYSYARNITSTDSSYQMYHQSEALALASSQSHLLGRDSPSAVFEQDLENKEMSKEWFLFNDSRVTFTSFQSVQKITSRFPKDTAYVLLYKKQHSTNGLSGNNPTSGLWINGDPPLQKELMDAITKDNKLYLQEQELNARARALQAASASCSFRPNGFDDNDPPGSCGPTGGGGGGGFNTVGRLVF
Method in brief: as §1

USP39 = target: T3, USP39 (UniProt Q53GS9)
T3 sequence (whole entry): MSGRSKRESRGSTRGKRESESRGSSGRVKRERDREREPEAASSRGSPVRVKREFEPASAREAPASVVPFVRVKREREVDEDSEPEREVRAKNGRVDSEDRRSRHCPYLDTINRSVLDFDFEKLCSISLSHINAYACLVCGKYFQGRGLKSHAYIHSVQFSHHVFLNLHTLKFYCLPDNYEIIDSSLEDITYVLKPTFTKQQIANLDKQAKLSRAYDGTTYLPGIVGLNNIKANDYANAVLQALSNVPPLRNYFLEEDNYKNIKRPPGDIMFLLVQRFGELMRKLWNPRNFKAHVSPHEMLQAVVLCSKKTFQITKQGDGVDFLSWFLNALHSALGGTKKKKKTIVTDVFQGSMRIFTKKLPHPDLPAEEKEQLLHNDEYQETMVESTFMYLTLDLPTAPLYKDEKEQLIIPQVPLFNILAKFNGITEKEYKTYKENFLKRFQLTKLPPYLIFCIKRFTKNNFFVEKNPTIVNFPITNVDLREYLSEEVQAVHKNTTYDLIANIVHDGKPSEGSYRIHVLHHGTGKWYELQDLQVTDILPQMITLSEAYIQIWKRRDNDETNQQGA
Method in brief: as §1

USP4 = target: T4, USP4 (UniProt Q13107)
T4 sequence (whole entry): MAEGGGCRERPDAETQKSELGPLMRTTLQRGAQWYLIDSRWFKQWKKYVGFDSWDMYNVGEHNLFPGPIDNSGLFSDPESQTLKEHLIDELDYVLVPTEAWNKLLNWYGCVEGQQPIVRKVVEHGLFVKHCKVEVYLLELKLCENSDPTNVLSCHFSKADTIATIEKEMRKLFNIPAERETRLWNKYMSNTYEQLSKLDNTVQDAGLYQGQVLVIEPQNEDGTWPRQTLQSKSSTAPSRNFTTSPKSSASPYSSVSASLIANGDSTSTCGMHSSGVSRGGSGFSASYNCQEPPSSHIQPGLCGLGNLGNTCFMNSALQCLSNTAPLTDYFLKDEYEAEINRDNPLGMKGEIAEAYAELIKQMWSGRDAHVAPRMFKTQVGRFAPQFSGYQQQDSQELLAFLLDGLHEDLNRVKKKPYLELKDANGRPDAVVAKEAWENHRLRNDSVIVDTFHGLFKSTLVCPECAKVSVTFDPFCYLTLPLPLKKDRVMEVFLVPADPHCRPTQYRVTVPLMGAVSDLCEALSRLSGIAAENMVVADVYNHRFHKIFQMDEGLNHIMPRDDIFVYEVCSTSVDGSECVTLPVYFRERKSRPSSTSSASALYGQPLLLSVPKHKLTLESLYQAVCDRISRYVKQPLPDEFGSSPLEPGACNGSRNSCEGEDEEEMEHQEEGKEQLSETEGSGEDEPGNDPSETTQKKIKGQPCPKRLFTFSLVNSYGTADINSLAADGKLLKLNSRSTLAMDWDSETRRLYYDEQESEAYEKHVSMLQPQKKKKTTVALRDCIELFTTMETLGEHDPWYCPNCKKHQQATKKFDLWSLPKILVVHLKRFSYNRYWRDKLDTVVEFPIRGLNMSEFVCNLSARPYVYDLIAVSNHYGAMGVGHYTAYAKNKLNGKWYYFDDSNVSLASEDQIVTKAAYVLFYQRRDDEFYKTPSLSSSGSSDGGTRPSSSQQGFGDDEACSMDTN
Method in brief: as §1

Measured: log2 ratio of Biotin-Ahx-Ub-VS probe labelling

USP34, sequence (Q70CQ2 whole entry, the tested form may be a part): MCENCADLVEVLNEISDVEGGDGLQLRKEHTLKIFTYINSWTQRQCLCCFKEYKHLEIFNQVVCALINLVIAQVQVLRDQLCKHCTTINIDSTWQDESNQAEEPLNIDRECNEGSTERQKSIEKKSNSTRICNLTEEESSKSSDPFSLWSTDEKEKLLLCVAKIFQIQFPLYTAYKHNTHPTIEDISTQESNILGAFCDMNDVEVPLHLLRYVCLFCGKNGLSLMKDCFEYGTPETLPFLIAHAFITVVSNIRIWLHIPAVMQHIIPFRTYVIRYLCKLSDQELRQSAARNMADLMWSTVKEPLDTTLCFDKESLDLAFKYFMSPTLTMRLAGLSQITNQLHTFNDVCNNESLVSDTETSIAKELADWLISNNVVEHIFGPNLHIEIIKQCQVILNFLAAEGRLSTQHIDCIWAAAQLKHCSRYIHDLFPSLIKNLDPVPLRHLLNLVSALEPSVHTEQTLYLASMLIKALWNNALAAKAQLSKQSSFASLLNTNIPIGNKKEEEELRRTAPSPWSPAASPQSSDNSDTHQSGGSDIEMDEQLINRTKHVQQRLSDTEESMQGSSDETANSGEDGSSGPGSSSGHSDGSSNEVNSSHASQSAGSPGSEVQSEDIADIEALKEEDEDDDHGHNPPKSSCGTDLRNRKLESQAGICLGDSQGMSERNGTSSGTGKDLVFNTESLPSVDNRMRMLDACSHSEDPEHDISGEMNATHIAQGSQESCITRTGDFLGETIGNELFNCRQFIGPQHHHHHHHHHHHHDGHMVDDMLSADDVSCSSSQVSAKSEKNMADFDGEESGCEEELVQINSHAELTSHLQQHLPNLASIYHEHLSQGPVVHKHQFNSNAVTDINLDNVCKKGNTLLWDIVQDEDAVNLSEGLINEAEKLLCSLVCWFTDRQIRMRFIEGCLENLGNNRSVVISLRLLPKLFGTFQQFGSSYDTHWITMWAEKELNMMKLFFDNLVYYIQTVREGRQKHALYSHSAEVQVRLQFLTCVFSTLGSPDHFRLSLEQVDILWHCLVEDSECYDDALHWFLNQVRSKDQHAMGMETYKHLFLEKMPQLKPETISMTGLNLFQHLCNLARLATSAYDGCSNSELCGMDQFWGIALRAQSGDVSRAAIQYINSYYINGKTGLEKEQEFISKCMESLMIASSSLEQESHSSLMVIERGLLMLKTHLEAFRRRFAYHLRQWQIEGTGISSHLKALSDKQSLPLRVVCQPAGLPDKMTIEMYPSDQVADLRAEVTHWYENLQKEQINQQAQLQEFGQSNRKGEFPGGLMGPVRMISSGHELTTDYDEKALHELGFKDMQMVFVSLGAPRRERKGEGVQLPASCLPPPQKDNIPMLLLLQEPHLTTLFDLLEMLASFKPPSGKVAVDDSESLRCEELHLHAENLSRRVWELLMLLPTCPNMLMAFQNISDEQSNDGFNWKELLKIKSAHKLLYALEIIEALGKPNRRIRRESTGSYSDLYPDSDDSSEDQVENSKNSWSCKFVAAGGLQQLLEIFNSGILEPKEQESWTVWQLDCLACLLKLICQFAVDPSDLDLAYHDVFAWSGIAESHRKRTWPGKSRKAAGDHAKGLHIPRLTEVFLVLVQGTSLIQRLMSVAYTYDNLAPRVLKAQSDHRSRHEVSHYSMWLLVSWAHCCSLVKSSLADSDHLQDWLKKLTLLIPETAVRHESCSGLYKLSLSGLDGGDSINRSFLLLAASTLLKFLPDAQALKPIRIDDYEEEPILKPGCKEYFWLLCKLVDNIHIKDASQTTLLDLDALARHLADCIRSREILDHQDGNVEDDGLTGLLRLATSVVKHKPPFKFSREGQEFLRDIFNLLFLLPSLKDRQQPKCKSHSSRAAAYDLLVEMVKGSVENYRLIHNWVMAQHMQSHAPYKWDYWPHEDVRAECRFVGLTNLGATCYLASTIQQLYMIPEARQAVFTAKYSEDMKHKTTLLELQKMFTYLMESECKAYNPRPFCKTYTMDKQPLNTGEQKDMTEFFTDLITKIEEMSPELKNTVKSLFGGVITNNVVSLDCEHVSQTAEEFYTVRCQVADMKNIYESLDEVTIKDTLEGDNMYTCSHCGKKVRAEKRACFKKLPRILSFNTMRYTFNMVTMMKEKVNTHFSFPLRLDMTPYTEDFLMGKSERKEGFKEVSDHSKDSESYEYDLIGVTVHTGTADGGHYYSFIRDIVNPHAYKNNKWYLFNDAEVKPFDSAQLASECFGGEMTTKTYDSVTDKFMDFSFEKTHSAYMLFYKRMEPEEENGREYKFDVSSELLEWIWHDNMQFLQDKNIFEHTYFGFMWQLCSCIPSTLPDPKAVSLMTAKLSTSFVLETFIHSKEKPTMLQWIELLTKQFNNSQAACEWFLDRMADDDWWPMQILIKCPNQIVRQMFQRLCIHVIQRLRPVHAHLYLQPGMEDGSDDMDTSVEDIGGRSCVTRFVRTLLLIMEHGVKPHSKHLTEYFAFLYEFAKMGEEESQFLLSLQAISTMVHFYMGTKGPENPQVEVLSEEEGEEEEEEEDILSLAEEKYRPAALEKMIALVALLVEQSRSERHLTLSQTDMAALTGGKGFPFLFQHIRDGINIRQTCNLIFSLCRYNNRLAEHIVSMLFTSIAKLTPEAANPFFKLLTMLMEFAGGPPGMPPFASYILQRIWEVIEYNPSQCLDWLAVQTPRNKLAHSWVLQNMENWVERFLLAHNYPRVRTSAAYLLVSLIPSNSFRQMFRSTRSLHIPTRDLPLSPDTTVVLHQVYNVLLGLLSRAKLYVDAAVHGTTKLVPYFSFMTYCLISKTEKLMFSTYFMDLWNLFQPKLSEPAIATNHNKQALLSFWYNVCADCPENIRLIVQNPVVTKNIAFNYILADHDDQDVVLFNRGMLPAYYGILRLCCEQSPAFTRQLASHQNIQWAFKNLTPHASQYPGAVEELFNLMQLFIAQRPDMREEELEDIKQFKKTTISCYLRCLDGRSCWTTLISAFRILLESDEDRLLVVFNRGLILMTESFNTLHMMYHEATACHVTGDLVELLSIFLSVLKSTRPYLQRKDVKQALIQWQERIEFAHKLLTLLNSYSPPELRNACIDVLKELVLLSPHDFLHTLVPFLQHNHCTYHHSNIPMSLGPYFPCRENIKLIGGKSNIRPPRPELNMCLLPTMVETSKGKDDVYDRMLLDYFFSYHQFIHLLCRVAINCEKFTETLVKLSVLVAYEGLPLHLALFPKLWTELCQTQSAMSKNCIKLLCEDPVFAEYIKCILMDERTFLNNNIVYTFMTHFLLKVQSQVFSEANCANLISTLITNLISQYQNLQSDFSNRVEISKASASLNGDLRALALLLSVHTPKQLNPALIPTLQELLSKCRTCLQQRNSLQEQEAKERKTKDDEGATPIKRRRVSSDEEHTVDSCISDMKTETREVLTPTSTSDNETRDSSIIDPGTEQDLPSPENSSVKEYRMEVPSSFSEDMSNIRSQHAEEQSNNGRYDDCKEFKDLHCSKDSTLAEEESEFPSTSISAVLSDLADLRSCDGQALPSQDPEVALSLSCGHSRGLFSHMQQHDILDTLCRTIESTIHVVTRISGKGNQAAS

Cc1cccc(N(CCC#N)C(=O)CCl)c1C
inactive: USP34 -0.119 | USP36 -0.0707 | USP38 -0.0489 | USP39 -0.305 | USP4 0.163

Reference: the supplement of paper PMC11732987, “Enantioselective OTUD7B fragment discovery through chemoproteomics screening and high-throughput optimisation” (Communications Chemistry, 2025)
